Screen size: about 5,500 compounds; about 2,000 (36%) were called active. Another 18% or so got no clear call; they are omitted. No stated cut-off is given here; in the data, active means normalized growth mostly below about 0.91 (no sharp cut-off); inconclusive means no clear call, values can overlap the other calls; inactive means mostly above about 0.92. The list shows a part of the results.
Test: chemical genetic growth profiling, strain panel (AID 1159580);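 further: tested at 20 µM; growth read once vehicle control cultures reached saturation at 30 °C; 1 = growth at the plate median or of vehicle wells; lower values mean less growth of the strain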
Details: growth OD
[1] = S. cerevisiae deletion strains, locus YAL013W, strain DEP1, hits give low values
[2] = S. cerevisiae deletion strains, locus YDR150W, strain NUM1, hits give low values
[3] = S. cerevisiae deletion strains, locus YMR263W, strain SAP30, hits give low values
[4] = S. cerevisiae deletion strains, locus YPL055C, strain LGE1, hits give low values
[5] = S. cerevisiae deletion strains, locus YPL241C, strain CIN2, hits give low values

Measured: normalized growth

CN(/N=C\c1ccccc1)c1ncc(C(F)(F)F)cc1Cl
active: S. cerevisiae deletion strains, locus YHR030C, strain SLT2, hits give low values 0.392 | S. cerevisiae deletion strains, locus YHR087W, strain rtc3, hits give low values 0.905 | S. cerevisiae deletion strains, locus YLR085C, strain ARP6, hits give low values 0.775
inactive: [1] 0.975 | S. cerevisiae deletion strains, locus YBR229C, strain ROT2, hits give low values 0.949 | S. cerevisiae deletion strains, locus YCL061C, strain MRC1, hits give low values 0.989 | S. cerevisiae deletion strains, locus YDL101C, strain DUN1, hits give low values 0.96 | S. cerevisiae deletion strains, locus YDL134C, strain PPH21, hits give low values 0.988 | [2] 0.897 | S. cerevisiae deletion strains, locus YEL061C, strain CIN8, hits give low values 0.938 | S. cerevisiae deletion strains, locus YGR078C, strain PAC10, hits give low values 0.934 | S. cerevisiae deletion strains, locus YJR043C, strain POL32, hits give low values 0.99 | S. cerevisiae deletion strains, locus YJR075W, strain HOC1, hits give low values 0.921 | S. cerevisiae deletion strains, locus YLR039C, strain RIC1, hits give low values 0.89 | S. cerevisiae deletion strains, locus YLR058C, strain SHM2 (second series), hits give low values 0.953 | S. cerevisiae deletion strains, locus YLR262C, strain YPT6, hits give low values 0.88 | S. cerevisiae deletion strains, locus YML094W, strain GIM5, hits give low values 0.929 | S. cerevisiae deletion strains, locus YMR219W, strain ESC1, hits give low values 0.978 | [3] 0.99 | S. cerevisiae deletion strains, locus YNL153C, strain GIM3, hits give low values 0.984 | S. cerevisiae deletion strains, locus YNL298W, strain CLA4 (second series), hits give low values 0.949 | S. cerevisiae deletion strains, locus YNL322C, strain KRE1, hits give low values 0.974 | S. cerevisiae deletion strains, locus YNR030W, strain Alg12, hits give low values 0.89 | [4] 0.901 | [5] 1.02 | S. cerevisiae deletion strains, locus YPR135W, strain CTF4, hits give low values 0.907 | S. cerevisiae strains, strain wild type, hits give low values 0.98

CN(C(=O)CCCOc1ccc2[nH]c(=O)ccc2c1)C1CCCCC1
inactive: [1] 1.01 | S. cerevisiae deletion strains, locus YAL040C, strain CLN3, hits give low values 0.998 | S. cerevisiae deletion strains, locus YCL061C, strain MRC1 (second series), hits give low values 0.998 | [2] 0.99 | S. cerevisiae deletion strains, locus YDR363W, strain ESC2, hits give low values 1 | S. cerevisiae deletion strains, locus YER002W, strain NOP16, hits give low values 0.989 | [3] 0.989 | S. cerevisiae deletion strains, locus YMR307W, strain GAS1, hits give low values 1.01 | S. cerevisiae deletion strains, locus YNL175C, strain NOP13, hits give low values 1.01 | S. cerevisiae deletion strains, locus YNL197C, strain WHI3, hits give low values 1.02 | S. cerevisiae deletion strains, locus YNL224C, strain SQS1, hits give low values 0.989 | S. cerevisiae deletion strains, locus YOR083W, strain WHI5 (second series), hits give low values 0.993 | [4] 1 | [5] 0.999

From PubChem BioAssay AID1159580 (chemical genetic matrix, 2015)
